Source: PubChem BioAssay (National Center for Advancing Translational Sciences (NCATS))
Sm TGR block = qHTS Assay for the Inhibitors of Schistosoma Mansoni Peroxiredoxins. purified TGR, DTNB reduction, TNB absorbance 405 nm. Potency, µM (highest dose often 114 µM), usual class: inhibitors. actives 3% (n = 360,000); note: nearly all actives have a fitted effect of over 60% in size
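First, TGR (20 nM dispensed) and NADPH were mixed with compound. Second, a 15 min room-temperature incubation followed. Third, further NADPH and then DTNB were added to start the reaction. Finally, TNB absorbance was monitored kinetically.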
Pf growth 96h = Primary qHTS for delayed death inhibitors of the malarial parasite plastid, 96 hour incubation; P. falciparum luciferase reporter growth, 96 h; Potency, µM (top dose mostly 28.7 µM), actives largely listed as inhibitors; actives 6.9% (n = 320,000); AID 504834, 2011
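Delayed-death screen, second-generation endpoint: infected erythrocytes, 2% hematocrit, 0.05% parasitemia final; 96 hours at 37 C, 5% CO2; luciferase detection reagent; luminescence decrease equals reduced growth.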
Pf growth 48h = Primary qHTS for delayed death inhibitors of the malarial parasite plastid, 48 hour incubation; P. falciparum luciferase growth in erythrocytes, 48 h; actives 5.9% (n = 310,000); Potency, µM (series often up to 28.7 µM), hits mostly inhibitors
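In quantitative HTS format, infected erythrocytes bearing luciferase-reporter parasites were treated for a single generation at 37 C. Luminescence after adding detection reagent served as the growth measure.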
AMA1 RON2 block = qHTS for Inhibitors of AMA1-RON; Towards Development of Antimalarial Drug Lead: Primary Screen; Plasmodium falciparum AMA1 (3D7) - RON2 peptide interaction; AlphaScreen AMA1-biotinylated RON2 peptide binding; Potency, µM (series often up to 58.2 µM), usual class: inhibitors; actives 0.2% (n = 360,000); AID 720542, 2013; note: nearly all actives have a fitted effect of over 45% in size
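AMA1 (3D7) with his tag at 25 nM final met compounds first, then biotinylated RON2 peptide at 25 nM; detection used donor plus acceptor beads, 10 µg/mL apiece, read by AlphaScreen after 30 min at room temperature.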
NS1 function inh = qHTS Assay for Inhibitors of Influenza NS1 Protein Function. AID 2326, 2010. actives 0.4% (n = 270,000). Potency, µM (titrated, usually from 46.1 µM); calls by dose curve; note: actives are rising curves; nearly all actives have a fitted effect of over 50% in size
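A cell-based growth assay was used: compounds that relieve NS1-induced slow growth of budding yeast raise OD600. Assay medium was yeast nitrogen base with ammonium sulphate and -URA supplement, pH 6.0, with 2% galactose.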
Each line names hits and unclear results; the compound was inactive in the other large screens. Compounds with a hit are over-represented: about 11% of the library has one in this group of screens. Unless noted, calls come from the whole dose curve; as a rule, active = well fitted curve in the direction sought with a large enough effect; inconclusive = small, poorly fitted or top-dose-only effect, or another doubt; inactive = no such curve, though single readings can be large; an effect the other way counts as inactive or inconclusive.

COc1ccc(Cn2c(C3CCCCC3)nc3c(c(=O)c4ccccc4n3C)c2=O)cc1	Pf growth 96h 2.3µM, Pf growth 48h 3.3µM
Cc1cnc(CN2CCCC(C(=O)c3ccc4c5c(cccc35)CC4)C2)[nH]1 (stereo not given)	Pf growth 96h inconclusive, Pf growth 48h inconclusive (no result: Sm TGR block)
C=CCNC(=S)N1CCN(c2ncc3c(=O)c(C(=O)O)cn(CC)c3n2)CC1	Pf growth 96h inconclusive
O=C(Nc1c(C(=O)N2CCOCC2)cnn1-c1ccccc1)c1cccc(F)c1	none
COc1ccc(CNS(=O)(=O)CCNC(=O)c2cccc(OC)c2)cc1	none (no result: NS1 function inh)
Cc1cc(C(c2ccc(C)o2)c2ccc(C)o2)c(O)c([N+](=O)[O-])c1	Sm TGR block 45µM, NS1 function inh inconclusive (no result: Pf growth 48h)
Cc1cc(CN2CCN(CCC#N)CC2)c(O)c(C2(C)CCCCC2)c1	Pf growth 48h 9.3µM
CCN(CC)CCCC(C)Nc1nccc2c(Cl)cccc12 (stereo not given)	none (no result: Sm TGR block, Pf growth 96h, Pf growth 48h, NS1 function inh)
O=S(=O)(c1cccs1)N1CN(C2CCCC2)c2nc3ccccc3nc21	Pf growth 96h inconclusive, Pf growth 48h inconclusive
CC(C)(C)OC(=O)N[C@@H](CCCCNC(=O)OCc1ccccc1)c1nnc([C@H](CCCCNC(=O)OCc2ccccc2)NC(=O)OC(C)(C)C)o1	Pf growth 96h 2.6µM, Pf growth 48h inconclusive
O=C(NNC(=O)c1ccccc1Br)c1ccncc1	Pf growth 96h 10.4µM
CN(Cc1cccnc1)C(=O)c1ccc2nc(Cc3ccccc3F)oc2c1	none
CCOC(=O)c1c(-c2ccccc2)csc1NC(=O)c1nc(S(=O)(=O)CC)ncc1Cl	Sm TGR block 2µM (no result: Pf growth 96h, Pf growth 48h, AMA1 RON2 block, NS1 function inh)
COC(=O)c1ccc(COC(=O)C(CCS(C)(=O)=O)N2C(=O)c3ccccc3C2=O)cc1 (stereo not given)	Pf growth 96h 6.6µM
CCCCN(C(=O)c1cccc(S(=O)(=O)N(C)c2ccc(C)cc2)c1)c1c(N)n(CC(C)C)c(=O)[nH]c1=O	none (no result: Sm TGR block, Pf growth 96h, Pf growth 48h, NS1 function inh)
COCCCNC(=O)Cc1ccc(S(=O)(=O)N2CCOCC2)s1	Pf growth 96h inconclusive, Pf growth 48h inconclusive (no result: NS1 function inh)
N#CC1=C(N)Oc2cc(O)ccc2C1c1ccncc1 (stereo not given)	Pf growth 96h 9.3µM
COc1ccc(CNCCC(c2ccccc2)C2CCOC(C)(C)C2)cc1 (stereo not given)	Pf growth 96h inconclusive, Pf growth 48h inconclusive (no result: NS1 function inh)
Cc1ccccc1C(=O)Nc1ccnn1C1CCN(CCCc2ccccc2)CC1	Pf growth 96h 14.7µM, Pf growth 48h inconclusive
Cc1ccc(CN=C(Nc2ccccc2)NC2CCCCC2)cc1	Pf growth 96h inconclusive, Pf growth 48h 10µM
O=[N+]([O-])c1ccccc1-c1ccc(/C=N/n2cnnc2)o1	none
COc1ccc(CNC(=O)CCc2c(C)c3cc4c(C)c(C)oc4cc3oc2=O)cc1	none (no result: Pf growth 96h, Pf growth 48h, AMA1 RON2 block, NS1 function inh)
CC(=O)N1CCOc2ccc(S(=O)(=O)N3CC(C)CC(C)C3)cc21 (stereo not given)	Pf growth 96h 9.3µM
Cc1cc(O)c(Oc2cc(C)cc(O)c2O)c(O)c1	Sm TGR block inconclusive, AMA1 RON2 block 4.5µM
CC1CCN(S(=O)(=O)c2ccc3c(c2)c(=O)c(C(=O)NC(C)c2ccccc2)cn3C)CC1 (stereo not given)	none (no result: Pf growth 96h, Pf growth 48h, AMA1 RON2 block, NS1 function inh)
Cc1ccc(Cn2ccc(=O)c(OCc3c(Cl)cccc3Cl)c2C)cc1	Pf growth 96h 4.15µM (no result: Pf growth 48h)
Cc1ccc(-c2csc3nc(SCC(N)=O)n(Cc4ccccc4)c(=O)c23)cc1	Pf growth 48h 13µM
COc1ccc(N(C(=O)CNS(=O)(=O)c2ccccc2)C(C(=O)NCc2ccco2)C(C)C)cc1 (stereo not given)	NS1 function inh inconclusive
CC(C)n1c(CCC(=O)O)ccc1-c1ccccc1	Sm TGR block 18µM, Pf growth 96h inconclusive (no result: Pf growth 48h)
C=CCc1cccc([C@@H]2[C@@H](C)CC[C@H]3C(=O)N4[C@@H](c5cc(OC)c(OC)c(OC)c5)c5[nH]c6ccccc6c5C[C@H]4C(=O)N23)c1	Pf growth 96h inconclusive, Pf growth 48h 4.1µM, NS1 function inh 22µM (no result: AMA1 RON2 block)
CCCCCOP(=O)(OCCCCC)C1(NS(=O)(=O)c2ccccc2)C=CC(=O)c2ccccc21 (stereo not given)	Sm TGR block inconclusive, Pf growth 96h 7.4µM, Pf growth 48h 9.3µM, AMA1 RON2 block inconclusive
CCN(CC)C(=O)CSC1=N/C(=C/c2ccco2)C(=O)N1c1ccc(OC)c(Cl)c1	Sm TGR block inconclusive, Pf growth 96h inconclusive, Pf growth 48h inconclusive
CCOC(=O)c1cc(-c2ccc(OC)cc2)n(CCC(=O)NCCc2ccccc2)c1C	none (no result: Pf growth 96h, Pf growth 48h, AMA1 RON2 block, NS1 function inh)
CC(CS(=O)(=O)c1ccccc1[N+](=O)[O-])N1CCOCC1 (stereo not given)	Pf growth 48h 12µM (no result: NS1 function inh)
O=C(Nc1ccc(-n2cccc2)cc1)C1CC1	Pf growth 48h 12µM (no result: NS1 function inh)
NS(=O)(=O)c1ccc(CCNc2nn3c(-c4cccc(OC(F)(F)F)c4)cnc3s2)cc1	none (no result: Sm TGR block, Pf growth 96h, Pf growth 48h, NS1 function inh)
COc1ccc(CN(CC(=O)NCCc2ccccc2)C(=O)CCC(=O)Nc2cc(C)ccn2)cc1	none
CC12CCC(c3c1nc1ccccc1[n+]3[O-])C2(C)C (stereo not given)	none
Cc1ccc(NC(=O)c2ccc(NCCN)c([N+](=O)[O-])c2)cc1Cl	Pf growth 48h 4.1µM
Cc1ccccc1C(=O)OC1OC(=O)C(Cl)=C1Nc1ccc(C(=O)O)cc1 (stereo not given)	Pf growth 48h inconclusive (no result: NS1 function inh)
COc1cc2c(cc1OC)C(NNC(=O)c1ccc(Br)o1)=NC(C)(C)C2	Pf growth 96h inconclusive, Pf growth 48h inconclusive
Cc1ccc2c(c1)cc1c(=O)n(Cc3ccc(Cl)cc3)nc(C)n12	none (no result: Pf growth 96h, Pf growth 48h, AMA1 RON2 block, NS1 function inh)
Cc1cccc(C)c1NC(=O)C(=O)NCCc1c[nH]c2ccccc12	Pf growth 96h inconclusive, Pf growth 48h 5.2µM (no result: NS1 function inh)
CC(=O)c1ccc(NC(=O)CC2Nc3cccc4cccc(c34)NC2=O)cc1 (stereo not given)	Sm TGR block 18µM, Pf growth 96h inconclusive, Pf growth 48h inconclusive
CN(C(=O)c1ccccc1)C1(C)CCS(=O)(=O)C1 (stereo not given)	Pf growth 96h inconclusive
O=C(NCc1ccncc1)C1CCC(=O)N(CCc2ccc(Cl)cc2)C1 (stereo not given)	Pf growth 96h 9.3µM, Pf growth 48h inconclusive
COc1ccc(CCNC(=O)C(=O)NCC2OCCN2C(=O)c2ccc(Cl)cc2)cc1 (stereo not given)	Pf growth 48h inconclusive
Cc1cc(C)cc(OCc2ccc(C(=O)Nc3ccccc3F)o2)c1	none (no result: Pf growth 96h, Pf growth 48h, AMA1 RON2 block, NS1 function inh)
O=C(C(=O)N1CCN(CCN2CCOCC2)CC1)c1ccccc1	none (no result: Sm TGR block, Pf growth 96h, Pf growth 48h, NS1 function inh)
COC(=O)C1=C(C)N(Cc2ccccc2)C(=NCc2ccccc2)N[C@H]1c1cccc(F)c1	Pf growth 96h 9.3µM, Pf growth 48h inconclusive
CCCC(=O)N(Cc1cc2ccccc2[nH]c1=O)c1ccccc1OC	none (no result: Pf growth 96h, Pf growth 48h)
